Test [1] concerns the target Acetylcholinesterase (Homo sapiens) (UniProt P22303). Briefly: Acetylcholinesterase (AChE) small molecule antagonists: enzyme-based qHTS assay (AID 1347397; calls by dose curve; further: nearly all actives have a fitted effect of over 55% in size). To be noted: Potency: AChE enzyme activity inhibition. Put shortly: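 Tox21 library chemicals are tested in qHTS format against recombinant human AChE. The enzyme, dispensed at 50 mU/mL, sits with compound for 30 min at room temperature. A DTNB–acetylthiocholine cocktail follows, and colour is read after 10 min.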
In general terms: In qHTS, concentration-response curves come from the screen itself.

Test [2] shares this target. Briefly: Acetylcholinesterase (AChE) small molecule antagonists: enzyme-based qHTS assay with human liver microsomes (AID 1347399; calls by dose curve; further: nearly all actives have a fitted effect of over 60% in size). The following applies: Potency: qHTS inhibition. The method, boiled down: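 Recombinant human AChE (50 mU/mL in the enzyme mix) and human liver microsomes (0.25 mg/mL final) were preincubated with compound and NADPH (0.25 mg/mL final) for 30 min at 37 C. Acetylthiocholine/DTNB was then added; thiocholine was read colorimetrically after 10 min at room temperature.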

For test [3], the target named is Cytochrome P450 2D6 (Homo sapiens) (UniProt P10635). Briefly: Cytochrome P450 Family 2 Subfamily D Member 6 (CYP2D6) small molecule antagonists: luciferase reporter qHTS assay (AID 1671196). Further: nearly all actives have a fitted effect of over 50% in size. The method, boiled down: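 CYP2D6 activity was followed as luminescence from its luciferin product after a 1 h NADPH-driven reaction at room temperature. Enzyme-substrate mix and compound were pre-incubated for 10 min, and the signal was read 20 min after adding detection reagent.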
(In general: Reporter assays use an easily measured gene product as a stand-in for the process of interest.)

Test [4] has as its target Cytochrome P450 2C19 (Homo sapiens) (UniProt P33261). Briefly: Cytochrome P450 Family 2 Subfamily C Member 19 (CYP2C19) small molecule antagonists: luciferase reporter qHTS assay (AID 1671197). Further: nearly all actives have a fitted effect of over 65% in size. Put shortly: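 First, compounds are pinned into enzyme-substrate mix and held 10 min at room temperature. Second, NADPH regeneration solution is added and plates incubate 1 h at 37C. Third, detection reagent is added and luminescence read after 20 min.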

Test [5] has as its target Cytochrome P450 2C9 (Homo sapiens) (UniProt P11712). Kind of test: Cytochrome P450 Family 2 Subfamily C Member 9 (CYP2C9) small molecule antagonists: luciferase reporter qHTS assay (AID 1671198). Further: nearly all actives have a fitted effect of over 50% in size. The method, boiled down:
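CYP2C9 activity was measured with a P450-Glo proluciferin substrate. Enzyme–substrate mix was held with compound for 10 min at room temperature, then NADPH regeneration solution was added for 1 h at 37C. Luciferin product was read as luminescence.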

Test [6] addresses Cytochrome P450 1A2 (Homo sapiens) (UniProt P05177). Briefly: Cytochrome P450 Family 1 Subfamily A Member 2 (CYP1A2) small molecule antagonists: luciferase reporter qHTS assay (AID 1671199). Further: nearly all actives have a fitted effect of over 50% in size. The method, boiled down:
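Luminescence from luciferin formed by CYP1A2 from a proluciferin substrate, read 20 min after detection reagent. Compound was pre-incubated 10 min with enzyme-substrate, and reaction started with NADPH regeneration solution for 1 h at room temperature; furafylline control.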

Test [7] has as its target Voltage-gated inwardly rectifying potassium channel KCNH2 (Homo sapiens) (UniProt Q12809). Kind of test: Human Ether-a-go-go-Related Gene (hERG) channel small molecule antagonists: fluorescence cell-based qHTS assay (AID 1671200). Further: nearly all actives have a fitted effect of over 50% in size. The method, boiled down: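 In this thallium-flux screen, overnight-cultured U2OS cells bearing the channel are dye-loaded in darkness for an hour, rested 10 min at room temperature, and then monitored kinetically at 480/540 nm for two minutes post-stimulus.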
(hERG is a cardiac potassium channel; its block is linked to QT prolongation.)

The target in test [8] is Cytochrome P450 3A4 (Homo sapiens) (UniProt P08684). Briefly: Cytochrome P450 Family 3 Subfamily A Member 4 (CYP3A4) small molecule antagonists: luciferase reporter qHTS assay (AID 1671201). Further: nearly all actives have a fitted effect of over 50% in size. The method, boiled down:
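CYP3A4 activity was followed with a P450-Glo proluciferin substrate. Test compounds in DMSO were preincubated 10 min; NADPH regeneration then ran 1 h, and light output was read 20 min after detection reagent.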

Molecules are shown by their SMILES. Inconclusive results are not listed. The source made the active and inactive calls. Unless noted, the call rests on the fitted dose curve; in most records, active means well fitted curve in the direction sought with a large enough effect in the repeat runs; inconclusive means weak or mixed curves; inactive means no such curve, though single readings can be large; an effect the other way counts as inactive or inconclusive.
Potency means the concentration at half of the fitted maximal effect.

Chain of Voltage-gated inwardly rectifying potassium channel KCNH2 (Homo sapiens) (Q12809 whole entry, looked up): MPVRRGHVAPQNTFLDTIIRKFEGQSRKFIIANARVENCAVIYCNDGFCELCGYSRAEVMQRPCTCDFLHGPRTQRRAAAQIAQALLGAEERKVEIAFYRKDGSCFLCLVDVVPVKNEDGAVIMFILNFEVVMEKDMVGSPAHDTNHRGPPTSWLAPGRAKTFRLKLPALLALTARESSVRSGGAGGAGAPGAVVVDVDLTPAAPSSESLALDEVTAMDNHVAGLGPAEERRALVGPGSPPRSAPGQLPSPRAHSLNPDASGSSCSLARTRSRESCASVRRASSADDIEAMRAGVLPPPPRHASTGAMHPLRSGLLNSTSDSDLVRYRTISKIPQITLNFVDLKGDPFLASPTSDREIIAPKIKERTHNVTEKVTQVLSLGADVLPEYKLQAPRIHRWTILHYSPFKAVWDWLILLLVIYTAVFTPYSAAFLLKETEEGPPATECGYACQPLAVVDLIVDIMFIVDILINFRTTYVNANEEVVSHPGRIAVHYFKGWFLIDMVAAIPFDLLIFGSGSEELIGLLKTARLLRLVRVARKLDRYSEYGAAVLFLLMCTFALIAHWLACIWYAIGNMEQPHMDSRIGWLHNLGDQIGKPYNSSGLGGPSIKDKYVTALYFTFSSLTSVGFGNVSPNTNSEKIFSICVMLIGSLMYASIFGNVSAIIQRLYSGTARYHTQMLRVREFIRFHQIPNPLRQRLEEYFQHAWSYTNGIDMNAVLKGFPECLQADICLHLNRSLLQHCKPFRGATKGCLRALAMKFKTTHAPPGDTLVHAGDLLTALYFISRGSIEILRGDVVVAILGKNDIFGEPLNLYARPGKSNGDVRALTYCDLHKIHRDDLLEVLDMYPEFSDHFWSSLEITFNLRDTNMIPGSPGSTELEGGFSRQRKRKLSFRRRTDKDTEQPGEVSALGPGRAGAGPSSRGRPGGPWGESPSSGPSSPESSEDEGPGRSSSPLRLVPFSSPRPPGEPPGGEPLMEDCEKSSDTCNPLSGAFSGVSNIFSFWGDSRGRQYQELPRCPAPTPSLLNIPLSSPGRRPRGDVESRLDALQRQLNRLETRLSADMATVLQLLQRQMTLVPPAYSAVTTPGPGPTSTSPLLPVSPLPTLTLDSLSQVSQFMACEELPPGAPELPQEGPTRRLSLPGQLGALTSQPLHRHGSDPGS
Chain of Cytochrome P450 2C19 (Homo sapiens) (P33261 whole entry, looked up): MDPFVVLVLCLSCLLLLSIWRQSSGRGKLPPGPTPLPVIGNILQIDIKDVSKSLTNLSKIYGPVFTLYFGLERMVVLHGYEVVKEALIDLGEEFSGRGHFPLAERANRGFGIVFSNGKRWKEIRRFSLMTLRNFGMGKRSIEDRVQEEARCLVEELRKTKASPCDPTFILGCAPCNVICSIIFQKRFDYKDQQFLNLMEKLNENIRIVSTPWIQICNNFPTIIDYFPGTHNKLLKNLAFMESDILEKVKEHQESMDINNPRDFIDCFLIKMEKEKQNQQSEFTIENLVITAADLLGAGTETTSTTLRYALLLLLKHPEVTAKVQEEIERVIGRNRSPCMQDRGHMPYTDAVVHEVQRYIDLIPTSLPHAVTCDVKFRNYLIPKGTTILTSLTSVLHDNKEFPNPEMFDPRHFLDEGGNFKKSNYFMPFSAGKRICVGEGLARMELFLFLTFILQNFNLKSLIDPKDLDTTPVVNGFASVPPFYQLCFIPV
Chain of Cytochrome P450 2D6 (Homo sapiens) (P10635 whole entry, looked up): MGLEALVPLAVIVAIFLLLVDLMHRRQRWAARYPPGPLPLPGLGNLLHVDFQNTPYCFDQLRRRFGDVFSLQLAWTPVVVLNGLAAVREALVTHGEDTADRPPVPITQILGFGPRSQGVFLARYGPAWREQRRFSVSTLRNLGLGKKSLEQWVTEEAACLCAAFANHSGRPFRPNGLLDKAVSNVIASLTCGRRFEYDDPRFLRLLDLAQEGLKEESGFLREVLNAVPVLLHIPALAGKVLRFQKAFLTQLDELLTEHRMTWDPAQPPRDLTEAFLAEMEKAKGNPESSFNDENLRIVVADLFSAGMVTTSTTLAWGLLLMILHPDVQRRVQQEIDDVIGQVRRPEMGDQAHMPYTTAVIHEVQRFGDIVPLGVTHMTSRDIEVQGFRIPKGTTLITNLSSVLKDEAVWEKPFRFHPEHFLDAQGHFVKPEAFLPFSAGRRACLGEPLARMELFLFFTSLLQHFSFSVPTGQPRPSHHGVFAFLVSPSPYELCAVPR
Chain of Acetylcholinesterase (Homo sapiens) (P22303 whole entry, looked up): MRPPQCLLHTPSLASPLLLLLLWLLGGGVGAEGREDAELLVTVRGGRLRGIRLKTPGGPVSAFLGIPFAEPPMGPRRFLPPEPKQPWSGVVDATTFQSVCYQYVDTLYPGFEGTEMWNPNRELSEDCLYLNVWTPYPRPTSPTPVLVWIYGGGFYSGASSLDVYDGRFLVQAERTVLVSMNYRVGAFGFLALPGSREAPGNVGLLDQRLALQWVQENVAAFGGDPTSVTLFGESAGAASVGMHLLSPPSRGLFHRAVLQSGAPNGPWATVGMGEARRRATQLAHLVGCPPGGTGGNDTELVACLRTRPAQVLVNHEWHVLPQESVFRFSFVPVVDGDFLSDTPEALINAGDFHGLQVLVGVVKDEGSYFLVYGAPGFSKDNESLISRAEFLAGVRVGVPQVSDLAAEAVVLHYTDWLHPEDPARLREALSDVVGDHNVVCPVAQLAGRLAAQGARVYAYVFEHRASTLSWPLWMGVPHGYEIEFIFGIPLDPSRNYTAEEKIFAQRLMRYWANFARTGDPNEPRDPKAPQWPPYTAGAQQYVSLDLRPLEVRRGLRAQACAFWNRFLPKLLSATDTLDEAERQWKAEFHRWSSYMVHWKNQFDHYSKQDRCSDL
Chain of Cytochrome P450 3A4 (Homo sapiens) (P08684 whole entry, looked up): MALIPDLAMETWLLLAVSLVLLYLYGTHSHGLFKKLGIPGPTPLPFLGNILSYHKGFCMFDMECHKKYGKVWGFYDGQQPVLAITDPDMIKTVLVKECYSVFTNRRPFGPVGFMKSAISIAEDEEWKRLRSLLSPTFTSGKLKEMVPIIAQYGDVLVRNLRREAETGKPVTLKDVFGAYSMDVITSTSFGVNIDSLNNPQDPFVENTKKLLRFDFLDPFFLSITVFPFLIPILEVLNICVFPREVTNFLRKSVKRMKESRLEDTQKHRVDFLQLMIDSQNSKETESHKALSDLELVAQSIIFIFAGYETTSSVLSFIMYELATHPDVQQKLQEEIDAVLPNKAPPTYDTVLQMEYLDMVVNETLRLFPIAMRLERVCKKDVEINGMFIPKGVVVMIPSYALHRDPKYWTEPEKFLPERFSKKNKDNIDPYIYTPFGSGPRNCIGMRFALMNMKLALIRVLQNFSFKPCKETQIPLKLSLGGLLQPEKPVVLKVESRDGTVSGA
Chain of Cytochrome P450 1A2 (Homo sapiens) (P05177 whole entry, looked up): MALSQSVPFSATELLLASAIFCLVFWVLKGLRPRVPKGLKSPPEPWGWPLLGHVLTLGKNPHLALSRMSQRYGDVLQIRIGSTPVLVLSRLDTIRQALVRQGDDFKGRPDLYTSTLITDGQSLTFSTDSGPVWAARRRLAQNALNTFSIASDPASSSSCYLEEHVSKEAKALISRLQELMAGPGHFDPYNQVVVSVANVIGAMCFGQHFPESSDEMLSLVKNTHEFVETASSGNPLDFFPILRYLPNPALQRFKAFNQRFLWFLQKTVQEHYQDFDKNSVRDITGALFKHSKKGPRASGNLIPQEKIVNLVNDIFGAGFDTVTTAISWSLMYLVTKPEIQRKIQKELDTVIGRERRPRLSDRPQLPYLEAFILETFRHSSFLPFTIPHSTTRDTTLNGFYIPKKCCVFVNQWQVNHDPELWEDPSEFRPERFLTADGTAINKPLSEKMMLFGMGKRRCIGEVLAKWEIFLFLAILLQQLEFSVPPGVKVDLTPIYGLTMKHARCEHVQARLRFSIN
Chain of Cytochrome P450 2C9 (Homo sapiens) (P11712 whole entry, looked up): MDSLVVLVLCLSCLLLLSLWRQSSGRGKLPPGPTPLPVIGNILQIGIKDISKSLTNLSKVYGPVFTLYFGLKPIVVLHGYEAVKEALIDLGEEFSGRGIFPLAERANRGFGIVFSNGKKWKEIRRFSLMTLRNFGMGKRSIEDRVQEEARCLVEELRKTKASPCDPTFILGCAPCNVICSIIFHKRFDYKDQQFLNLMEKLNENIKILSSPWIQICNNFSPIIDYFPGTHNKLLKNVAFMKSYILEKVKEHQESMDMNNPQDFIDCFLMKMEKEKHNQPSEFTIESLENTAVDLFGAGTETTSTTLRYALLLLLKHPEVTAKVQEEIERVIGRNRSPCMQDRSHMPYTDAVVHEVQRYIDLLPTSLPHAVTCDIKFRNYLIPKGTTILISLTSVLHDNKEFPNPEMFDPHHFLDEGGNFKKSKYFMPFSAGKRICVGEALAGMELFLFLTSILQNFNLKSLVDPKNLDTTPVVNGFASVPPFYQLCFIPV

`Clc1ccc(C2(Cn3cncn3)OCCO2)c(Cl)c1`: the Potency result in test [1], in test [2] and in test [7] was “inactive” throughout. Further, the Potency was 63.3 µM (active) in test [3]; 3.17 µM (active) in test [4]; 17.8 µM (active) in test [5]; 28.3 µM (active) in test [6]; 0.502 µM (active) in test [8].

In the case of `CC(C)(C)c1ccc(OP(=O)(Oc2ccccc2)Oc2ccccc2)cc1`, the Potency in test [1] is 22.6 µM (active); in test [4], 5.06 µM (active); in test [5] it was 5.06 µM (active); in test [6] it was 16 µM (active); in test [7], 15.6 µM (active). The Potency result in test [2], in test [3] and in test [8] was “inactive” each time.

Take `FC(F)C(F)(F)OCC(Cn1cncn1)c1ccc(Cl)cc1Cl` (centres undefined): the Potency result in test [1], in test [2] and in test [7] was “inactive” each time. The Potency is 11.2 µM (active) in test [3]; 0.0199 µM (active) in test [4]; 1.77 µM (active) in test [5]; 7.06 µM (active) in test [6]; 0.223 µM (active) in test [8].

In the case of `Clc1ccc(C(Cl)(Cl)Cl)cc1Cl`, the Potency entry in test [1], in test [2], in test [3], in test [5] and in test [7] was “inactive” each time.

As to `CCCCC(CC)COC(=O)OOC(C)(C)C` (centres undefined), the Potency entry in test [1], in test [2], in test [3], in test [4], in test [5] and in test [7] was “inactive” throughout. Besides, the Potency result in test [8] was “inactive”.

As for `C[C@]12Cc3cn[nH]c3C[C@@H]1CC[C@@H]1[C@@H]2CC[C@@]2(C)[C@H]1CC[C@]2(C)O`, the Potency result in test [1], in test [2], in test [6] and in test [7] was “inactive” in each case. For the same compound, the Potency in test [4] is 0.776 µM (active); in test [5], 0.977 µM (active).

Regarding `COC(=O)/C=C(\C)OP(=O)(OC)OC`, the Potency was 3.56 µM (active) in test [1], 17.8 µM (active) in test [2], 31.7 µM (active) in test [3] and 71 µM (active) in test [4]. The Potency result in test [5], in test [6], in test [7] and in test [8] was “inactive” each time.

In the case of `Oc1ccc([C@H]2CNCc3c2ccc(O)c3O)cc1O`, the Potency entry in test [1], in test [2], in test [6], in test [7] and in test [8] was “inactive” throughout. Moreover, the results for the Potency in test [3], in test [4] and in test [5] were 34.7 µM (active), 38.9 µM (active) and 13.8 µM (active), respectively.

`CCCCCON=O`: the Potency result in test [1], in test [2], in test [3], in test [4], in test [5] and in test [6] was “inactive” throughout. Moreover, the Potency result in test [7] and in test [8] was “inactive” throughout.

On to `[Cl][Hg][c]1ccccc1`, for which the Potency entry in test [1] was “inactive”. Also, the Potency is 0.796 µM (active) in test [3]; 5.03 µM (active) in test [4]; 3.99 µM (active) in test [5]; 28.3 µM (active) in test [6]; 17.4 µM (active) in test [7]; 8.94 µM (active) in test [8].

As to `CC(C)C(Nc1ccc(C(F)(F)F)cc1Cl)C(=O)OC(C#N)c1cccc(Oc2ccccc2)c1` (centres undefined), the Potency result in test [1], in test [2] and in test [7] was “inactive” throughout. Further, the Potency is 9.01 µM (active) in test [4] and 6.38 µM (active) in test [5].

As to `Nc1ccc(N=Nc2ccccc2)cc1`, the Potency entry in test [1], in test [2] and in test [7] was “inactive” throughout. The Potency is 12.6 µM (active) in test [4], 12.6 µM (active) in test [5] and 4.61 µM (active) in test [6].

`O=C(Nc1ccc(F)cc1F)c1cccnc1Oc1cccc(C(F)(F)F)c1`: the Potency result in test [1], in test [2], in test [3], in test [7] and in test [8] was “inactive” throughout. Besides, the Potency in test [6] is 7.81 µM (active).

As for `CC(Cc1ccccc1)N(C)Cc1ccco1` (centres undefined), the Potency result in test [1], in test [2], in test [5], in test [6], in test [7] and in test [8] was “inactive” throughout. In addition, the Potency in test [3] is 0.776 µM (active); in test [4], 7.76 µM (active).

Consider `C=CC(=C)C`, for which the Potency result in test [1], in test [2], in test [3], in test [4], in test [5] and in test [6] was “inactive” in each case. Moreover, the Potency entry in test [7] and in test [8] was “inactive” throughout.

As to `CC1=C2C[C@H]3[C@@H](CC=C4C[C@@H](O)CC[C@@]43C)[C@@H]2CC[C@]12O[C@@H]1C[C@H](C)CN[C@H]1[C@H]2C`, the Potency result in test [1], in test [2], in test [3], in test [4], in test [5] and in test [6] was “inactive” in each case. For the same compound, the Potency entry in test [7] and in test [8] was “inactive” in each case.

On to `CN=C=O`, for which the Potency result in test [1], in test [4], in test [5], in test [7] and in test [8] was “inactive” each time. Moreover, the Potency in test [3] was 57.2 µM (active); in test [6], 36.1 µM (active).

Regarding `C#CCC1=C(C)C(OC(=O)C2C(C=C(C)C)C2(C)C)CC1=O` (centres undefined), the Potency entry in test [1] and in test [2] was “inactive” throughout. Besides, the Potency was 39.7 µM (active) in test [3]; 4.99 µM (active) in test [4]; 12.5 µM (active) in test [5]; 25 µM (active) in test [6]; 43.4 µM (active) in test [7]; 8.88 µM (active) in test [8].
